# Assay outcomes deposited in PubChem by Johns Hopkins Ion Channel Center.
# In the library only some 1.6% were active in any assay of this set; here they are far more common.
# KCNQ2 pot: KCNQ2 (rat) channel potentiation | O88943 | CHO-K1 KCNQ2, FluxOR thallium flux fluorescence; hits give high values | B-score at 10 µM | actives 0.54% (n = 310,000) | AID 2239;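 active = fluorescence ratio B-score at least 3 SD of library B-scores, with initial fluorescence B-score within 3 of them, cut at about 5.3 in these data; same plate scores as AID 2156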;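 also: B-score of peak minus minimum over baseline fluorescence ratio after K+ and Tl+ stimulus; positive B-score means potentiation of KCNQ2 with more thallium influx and brighter signal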
# Target sequence (O88943 whole entry, looked up): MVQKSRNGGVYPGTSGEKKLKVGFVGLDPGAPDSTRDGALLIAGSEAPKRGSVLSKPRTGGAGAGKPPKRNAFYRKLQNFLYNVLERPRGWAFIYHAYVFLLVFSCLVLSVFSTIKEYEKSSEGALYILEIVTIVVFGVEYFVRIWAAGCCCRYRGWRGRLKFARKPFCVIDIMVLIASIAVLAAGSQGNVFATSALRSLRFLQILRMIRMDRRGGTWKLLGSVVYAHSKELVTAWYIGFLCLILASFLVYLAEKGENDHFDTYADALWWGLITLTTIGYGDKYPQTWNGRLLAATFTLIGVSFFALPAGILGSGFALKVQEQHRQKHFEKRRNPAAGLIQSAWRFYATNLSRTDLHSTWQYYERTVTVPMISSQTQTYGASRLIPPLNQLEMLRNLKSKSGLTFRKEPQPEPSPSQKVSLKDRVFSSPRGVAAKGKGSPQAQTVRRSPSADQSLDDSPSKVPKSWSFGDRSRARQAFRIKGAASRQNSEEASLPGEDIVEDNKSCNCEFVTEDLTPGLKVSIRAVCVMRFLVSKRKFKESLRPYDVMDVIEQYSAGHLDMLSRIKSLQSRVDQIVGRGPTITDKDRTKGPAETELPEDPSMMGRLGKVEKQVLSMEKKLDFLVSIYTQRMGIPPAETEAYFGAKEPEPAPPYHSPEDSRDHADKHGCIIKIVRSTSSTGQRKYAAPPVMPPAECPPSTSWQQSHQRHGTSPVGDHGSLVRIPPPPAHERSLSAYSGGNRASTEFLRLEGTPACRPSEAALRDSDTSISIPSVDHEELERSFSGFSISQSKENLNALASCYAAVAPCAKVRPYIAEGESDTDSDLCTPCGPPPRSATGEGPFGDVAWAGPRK
# KCNQ2 inh: inhibitors of rat KCNQ2 potassium channel; CHO-K1 KCNQ2, FluxOR thallium flux, 20 min; hits give low values; B-score at 10 µM; O88943; AID 2156; actives 1.1% (n = 310,000);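 active = fluorescence ratio B-score at most minus 3 library SDs, with starting brightness B-score within 2 library SDs, cut at about -5.5 in these data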
# Kir21 conf inh: confirmation of mouse Kir2.1 potassium channel inhibitors. AID 2032. shares compounds with KCNQ2 pot. Kir2.1-expressing cells, FluxOR thallium flux fluorescence; hits give low values. actives 41% (n = 2,300). Tl flux remaining, % of negative control (hits give low values), % at 10 µM;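 active = Primary-screen hit whose thallium flux fell at least 3 control SD below untreated wells in both duplicates, with normal baseline fluorescence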;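 also: 0% = blank wells without stimulus and 100% = stimulated no-compound controls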
# HEK293 ctr: counter-screen for Kir2.1 inhibitors: effect in parental HEK293 cells. shares compounds with KCNQ2 pot. actives 19% (n = 2,300). FluxOR thallium flux fluorescence; 0% = unstimulated blank wells. FluxOR signal as % of negative control (100 = no effect), % at 10 µM. AID 2105;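 active = dye signal at least 3 control SD above or below untreated wells in both duplicates, raw fluorescence within 3, either direction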;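 also: percent is based on the flux ratio of peak minus minimum fluorescence over baseline F0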
# CHO-K1 ctr: alters thallium flux in parental CHO-K1 cells, KCNQ2 counter-screen; activity increase over 3SD of controls, % at 10 µM; FluxOR thallium flux fluorescence; zero = vehicle mean+3SD, 100% = vehicle-minus-blank window; actives 43% (n = 1,200); shares compounds with KCNQ2 pot; AID 2282;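 active = signal rise of at least 3 SD above the untreated control mean, in both duplicate wells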;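 also: counter screen of KCNQ2 potentiator hits so any rise reflects channel-independent effects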
# KCNQ1 pot spec: human KCNQ1 counter-target activity of KCNQ2 potentiators; shares compounds with KCNQ2 pot; CHO KCNQ1 stable, FluxOR thallium flux fluorescence; beyond 3SD, as % of vehicle-control signal; activation over 3SD threshold, % at 10 µM; actives 28% (n = 1,200);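 active = fluorescence ratio rise of at least 3 SD of vehicle wells above their mean, in both replicate wells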;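 also: 0% = vehicle mean plus 3 SD and 100% = vehicle minus unstimulated blank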
# KCNQ2 pot confirm: rat KCNQ2 channel potentiator confirmation; shares compounds with KCNQ2 pot; actives 68% (n = 1,200); CHO-KCNQ2 cells, FluxOR thallium flux fluorescence; potentiation, less the hit threshold, % at 10 µM;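 active = fluorescence ratio rising 3 SD or more over the vehicle control mean in both replicates, plus primary screen hit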;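 also: peak minus minimum thallium fluorescence divided by baseline after K/Tl stimulus; 0% = vehicle mean plus 3 SD and 100% = vehicle minus unstimulated blank difference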
# Kir21 spec: tests whether KCNQ2 potentiators also affect mouse Kir2.1; actives 2% (n = 1,200); HEK293 Kir2.1, FluxOR thallium flux fluorescence; shares compounds with KCNQ2 pot; AID 2345; activity over 3SD threshold, % at 10 µM;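 active = fluorescence ratio rise of at least 3 SD above the vehicle-control mean, seen in both replicates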;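 also: 0% = vehicle mean plus 3 SD and 100% = vehicle minus no-stimulus blank window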
# KCNQ2 W236L MoA: KCNQ2 potentiators acting on retigabine-insensitive rat KCNQ2 W236L mutant; shares compounds with KCNQ2 pot; CHO KCNQ2-W236L, automated patch clamp current; current increase over 3SD of negative controls (%), hits give high values, % at 25 µM; actives 10% (n = 940); AID 2558;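 active = current increase at least 3 SD of the untreated controls above them in both duplicate recordings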
# Starred values were filed as active, the others as inactive; i = inactive; . = no result shown.
SMILES,KCNQ2 pot,KCNQ2 inh,Kir21 conf inh,HEK293 ctr,CHO-K1 ctr,KCNQ1 pot spec,KCNQ2 pot confirm,Kir21 spec,others
Oc1c(CN2CCN(c3ccccn3)CC2)cc(Cl)c2cccnc12,11*,i,i,146%*,4.1*,-5,24*,-25,KCNQ2 W236L MoA=i
Oc1ccc2ccccc2c1/C=N/c1nc2c(s1)CCCC2,.,i,.,.,.,.,.,.,
NC(N)=N/N=C/c1ccc(OCc2ccccc2)cc1,-6.8,-6.8*,16%*,i,.,.,.,.,
Nc1nc2ccccc2n1CCOc1ccc(Br)cc1,.,i,20%*,130%*,.,.,.,.,
COc1ccc(OC)c(C(=O)NC2CCSc3ccccc32)c1 (stereo not given),.,i,.,.,.,.,.,.,
COc1cc(-c2nc(-c3ccccc3)c(-c3cccs3)[nH]2)cc(OC)c1OC,.,i,.,.,.,.,.,.,
CCN1C(=O)/C(=C\c2ccco2)C(C(=O)OC)=C1C,0.9,i,.,.,.,.,.,.,
COc1cccc(NC(=O)CS(=O)(=O)Cc2nc(-c3ccc(C)cc3)oc2C)c1,0.39,i,.,.,.,.,.,.,
CN1CCN(C(=O)C2=C[C@H](c3csc4ccccc34)C[C@H](OCc3ccc(CO)cc3)O2)CC1,.,i,.,.,.,.,.,.,
CC12CCC(C(=O)NNc3ccccc3)(C(=O)C1=O)C2(C)C (stereo not given),.,i,.,.,.,.,.,.,
O=C(Nc1ccccc1)C(Cl)C(=O)c1ccccc1 (stereo not given),.,i,66%*,70%*,.,.,.,.,
CCN(CCNCC(O)COCc1ccc(Cl)cc1)c1cccc(C)c1 (stereo not given),.,i,36%*,i,.,.,.,.,
COc1ccc(OC)c2sc(N(CCCN(C)C)C(=O)CCS(=O)(=O)c3ccccc3)nc12,9.9*,i,.,.,0,68*,-4,-56,
COc1ccc(CNCC(O)(c2ccc(F)cc2)c2ccc(F)cc2)cc1,.,i,i,i,.,.,.,.,
CCCCn1c(-c2csc(C(C)C)c2)n[nH]c1=S,8.1*,i,.,.,-2,22*,3.4*,-55,KCNQ2 W236L MoA=40%*
O=C(NCc1ccccc1)C1CCCN(c2cnccn2)C1 (stereo not given),0.84,i,.,.,.,.,.,.,
O=C1c2cccc3c([N+](=O)[O-])ccc(c23)C(=O)N1c1ccccn1,.,i,.,.,.,.,.,.,
CN(C(=O)c1ccccc1F)C(c1ccccc1)c1ccccc1,.,i,66%*,i,.,.,.,.,
COCCCNC(=O)CNC(=S)N(Cc1ccccc1F)C1CCCCC1,.,i,.,.,.,.,.,.,
CSc1ncc(S(=O)(=O)c2ccccc2)c(=O)[nH]1,.,i,.,.,.,.,.,.,
CN(CC(O)COc1ccccc1F)C1CCCCC1 (stereo not given),0.14,i,.,.,.,.,.,.,
CCS(=O)(=O)N1CCC(NC(=O)C(Cc2cc(OC)ccc2OC)NC(C)=O)CC1 (stereo not given),0.68,i,i,i,.,.,.,.,
Oc1c(Br)cc(Br)cc1C=Nc1ccc2c(c1)OCCO2,2.9,i,.,.,.,.,.,.,
N#Cc1ccccc1NC(=O)C(=O)NCCCN1CCCC1=O,.,i,.,.,.,.,.,.,
CCOC(=O)c1c(NC(=O)CN2C(=O)NC3(CCC(C)CC3)C2=O)sc(C(=O)N(C)C)c1C (stereo not given),.,i,.,.,.,.,.,.,
SMILES,KCNQ2 pot,KCNQ2 inh,Kir21 conf inh,HEK293 ctr,CHO-K1 ctr,KCNQ1 pot spec,KCNQ2 pot confirm,Kir21 spec,others
Cc1ccc(-c2cc(C(=O)NCc3ccco3)c3ccccc3n2)o1,.,i,.,.,.,.,.,.,
CCCCCCSC1=C(C#N)C(c2ccc(C)o2)CC(=O)N1 (stereo not given),.,i,60%*,i,.,.,.,.,
CCCCN(C(=O)c1ccc2c(c1)OCO2)c1ccccc1,.,i,.,.,.,.,.,.,
CCCCN(CCCC)c1ccc(C(=O)c2ccccc2C(=O)O)c(O)c1,8.9*,i,i,i,-7,-22,-2,-38,KCNQ2 W236L MoA=i
CS(=O)(=O)N(CC(=O)Nc1ccccc1Sc1ccccc1)c1cccc(Br)c1,18*,i,i,i,-8,-6,1.7*,-40,KCNQ2 W236L MoA=i
Cc1ccccc1CC1SC(N=C(N)N)=NC1=O (stereo not given),.,i,.,.,.,.,.,.,
C=CCn1cnc2c(nnn2Cc2ccc(F)cc2)c1=O,.,i,.,.,.,.,.,.,
Oc1c(Cl)cc(Cl)cc1/C=N/NC(=S)NC1CC2C=CC1C2 (stereo not given),7.2*,i,i,i,-10,70*,-16,-27,
OC(COc1ccc(Cl)cc1Cl)CN1CCc2ccccc2C1 (stereo not given),.,i,40%*,i,.,.,.,.,
